This note sets out measurements from PubChem BioAssay (NCATS).

SMILES strings stand for the structures. “And” between values parts separate entries of the source, which are not always exact repeats. Identical values can stand only once. Records with an inconclusive call do not appear. The source made the active and inactive calls. Unless noted, calls follow the shape of the dose curve; as a rule, active = well fitted curve in the direction sought with a large enough effect; inconclusive = small, poorly fitted or top-dose-only effect, or another doubt; inactive = no such curve, though single readings can be large; an effect the other way counts as inactive or inconclusive.

Experiment [1] concerns the target Cytochrome P450 2C9 (Homo sapiens) (UniProt P11712). Put plainly: qHTS Assay for Inhibitors and Substrates of Cytochrome P450 2C9 (AID 883). Also: % is scaled to controls: 0 for no effect and ±100 for the full control effect; nearly all actives have a fitted effect of over 60% in size. A digest of the protocol: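 CYP2C9 deoxyluciferin hydroxylation, 37C, 60 min with NADPH regeneration; 10nM enzyme, 100uM Luciferin-H (KM). Glo detection reagent stopped reaction; luminescence normalized to sulphaphenazole (57uM) full inhibition.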
(In general: Quantitative high-throughput screening tests each substance at several concentrations.)

The target in experiment [2] is Cytochrome P450 3A4 (Homo sapiens) (UniProt P08684). Put plainly: qHTS Assay for Inhibitors and Substrates of Cytochrome P450 3A4 (AID 884). Also: % is scaled to controls: 0 for no effect and ±100 for the full control effect; nearly all actives have a fitted effect of over 50% in size. In a few lines:
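20 nM human CYP3A4 with 25 uM Luciferin-PPXE (at KM) in 200 mM KPO4, preincubated 10 min with compound; NADPH regeneration started a 60 min RT reaction. Luciferin detected by luminescence, normalized to 57 uM ketoconazole as full inhibition.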

The nature of experiment [3]: qHTS Assay for Identification of Small Molecule Antagonists for NFkB Signaling Pathway (AID 895; active = well fitted inhibition curve with a large enough effect in the signal ratio, with a control signal flat, not every such curve was filed as active; the % refers to the signal ratio; also: % is scaled to controls: 0 for no effect and ±100 for the full control effect). In a few lines: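 NFkB-bla ME-180 cervical carcinoma cells with beta-lactamase reporter under NFkB response element; compounds added, then TNF alpha at 10 pM final (EC50), 5 h at 37 C. LiveBLAzer substrate 2 h, room temperature; emission 460/530 nm at 405 nm excitation.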

The target of experiment [4] is Muscarinic acetylcholine receptor M1 (Rattus norvegicus) (UniProt P08482). Description: qHTS Assay for Antagonists of Acetylcholine Muscarinic M1 Receptor: Kinetic Measurement of Intracellular Calcium Response (AID 943). Also: nearly all actives have a fitted effect of over 75% in size. Also: potency is read from the fitted curve at half-maximal effect. In a few lines:
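CHO cells stably expressing rat M1 were loaded with no-wash Fluo-4 dye for 1 h at 37C, pre-incubated 10 min with compound, then challenged with EC80 carbachol (100 nM final); kinetic calcium read 4 min, peak/basal ratio.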

Experiment [5] is described as follows: qHTS Assay for Identification of Small Molecule Agonists for Hypoxia Response Element Signaling Pathway (AID 914; active = well fitted activation curve with a large enough effect in the signal ratio, with a control signal flat, not every such curve was filed as active; the % refers to the signal ratio; also: % of control where 0% means no effect). Particulars: ME-180 (cervical carcinoma) HRE-bla reporter, beta-lactamase ratio, CoCl2, 17 h; stronger effect = higher value. In a few lines:
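AC50 values come from titration-series %Activity, taken as the 460/530nm ratio of CCF4 fluorescence (excitation 405nm). CellSensor HRE-bla ME-180 cells were treated 17 hours at 37 C with compound plus an EC50 level of CoCl2.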

The target of experiment [6] is Cytochrome P450 2D6 (Homo sapiens) (UniProt P10635). Description: qHTS Assay for Inhibitors and Substrates of Cytochrome P450 2D6 (AID 891). Also: potency is read from the fitted curve at half-maximal effect; nearly all actives have a fitted effect of over 60% in size. In a few lines:
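Human CYP2D6 (5 nM) with 30 uM Luciferin-ME EGE (at Km) in 100 mM KPO4, compound preincubated 10 min, then NADPH regeneration system for 60 min at room temperature. Luciferin read by luminescence; normalized to 1.43 uM quinidine.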

Experiment [7] in a line: Cell Viability - BJ (AID 421; calls by dose curve;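 also: potency is read from the fitted curve at half-maximal effect; cells exposed to compound for 40 hours at 37 °C before readout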). The settings on record: BJ fibroblast viability, qHTS. In a few lines: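 Quantitative HTS: ATP depletion in BJ cells after 40 hr compound exposure in complete culture medium, detected with CellTiter-Glo; AC50 from standard Hill fits.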
The nature of experiment [8]: Cell Viability - Jurkat (AID 426;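 active = dose-dependent loss of cell ATP signal giving a full or clear fitted curve, ranked by lower potency value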; also: potency is read from the fitted curve at half-maximal effect). The settings on record: qHTS. In a few lines:
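Jurkat (clone E6-1, human T-cell leukemia) cells, 5000/well in complete medium, were exposed to compound for 40 hr at 37 °C. Viability was read as intracellular ATP by CellTiter-Glo luminescence; AC50 came from Hill fits of concentration-response data.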

The nature of experiment [9]: Cell Viability - SK-N-SH (AID 435; calls by dose curve; also: potency is read from the fitted curve at half-maximal effect). The settings on record: SK-N-SH neuroblastoma cell viability qHTS. In a few lines: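 qHTS cytotoxicity: CellTiter-Glo ATP luminescence after 40 h compound exposure of human neuroblastoma SK-N-SH cells at 37 °C. AC50 derived by Hill-equation fitting, with DMSO as basal and 100 uM tamoxifen as full inhibition.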
Experiment [10] in a line: Cell Viability - N2a (AID 540).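 Also: plate controls were DMSO alone for no effect and tamoxifen control for full effect; nearly all actives have a fitted effect of over 45% in size.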 The settings on record: N2a mouse neuroblastoma cell viability; activity change, negative = cytotoxicity: at 92.2 µM (top of the series). A digest of the protocol:
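Mouse neuroblastoma N2a cells (1500/well) were preincubated 5 hr at 37 °C, then exposed to compounds for 40 hr at 37 °C in complete medium. Viability was read as intracellular ATP by CellTiter-Glo luminescence; AC50 from Hill fits.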

Experiment [11] can be described thus: Cell Viability - HUV-EC-C (AID 542). Also: % is scaled to controls: 0 for no effect and ±100 for the full control effect; nearly all actives have a fitted effect of over 35% in size. In a few lines:
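HUV-EC-C normal human vascular endothelial cells, 1000 cells/well, pre-incubated 5 hr at 37 °C, then exposed to compounds for 40 hr at 37 °C in complete medium. Viability measured as intracellular ATP by CellTiter-Glo luminescence; AC50 from Hill fits.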

Experiment [12] in a line: Cell Viability - SH-SY5Y (AID 544).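 Also: 0% = DMSO alone and -100% = 100 µM tamoxifen; nearly all actives have a fitted effect of over 55% in size.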 Particulars: SH-SY5Y neuroblastoma cell viability; viability change, negative = cytotoxic: at 92.2 µM (top of the series). A digest of the protocol:
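Human neuroblastoma SH-SY5Y cells (1500/well) in complete medium were exposed to compounds for 40 hr at 37 °C; intracellular ATP was then quantified by CellTiter-Glo luminescence after 20 min at room temperature. AC50 came from Hill-equation concentration-response fits.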

Experiment [13] can be described thus: Cell Viability - Renal Proximal Tubule (AID 545).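 Also: 0% = DMSO only and -100% = 100 µM tamoxifen; nearly all actives have a fitted effect of over 40% in size.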 In a few lines: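 Viability taken as intracellular ATP (CellTiter-Glo luminescence) after 40 hr, 37 °C compound treatment of primary proximal tubule cells from rat kidney, 1000 cells/well; Hill-equation fits of qHTS concentration-response data gave AC50.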
Experiment [14] in a line: Cell Viability - Mesenchymal (AID 546).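 Also: cells exposed to compound for 40 hours before reading; 0% = DMSO only and -100% = 100 µM tamoxifen.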 In a few lines: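 Normal human renal glomerulus-derived kidney mesenchymal cells, 1000 per well in complete medium, were treated with compounds for 40 hr at 37 °C. Viability was read as intracellular ATP by CellTiter-Glo luminescence; AC50 values came from Hill-equation fits of qHTS concentration-response data.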
The target of experiment [15] is Glucocorticoid receptor (Homo sapiens) (UniProt P04150). Description: qHTS assay for small molecule agonists of glucocorticoid receptor signaling (AID 588532; active = well fitted curve in the direction sought with a large enough effect in the signal ratio, with a control signal flat; the % refers to the signal ratio;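 also: 100% = dexamethasone at 0.1 µM and 0% = DMSO only wells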). Particulars: HeLa MMTV-bla, beta-lactamase ratio, agonist, 18 h; stronger effect = higher value; percent of dexamethasone control, DMSO zero. In a few lines:
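Stimulation of a glucocorticoid response element-driven beta-lactamase gene was measured in HeLa cells. Responses were scaled between DMSO basal and 0.1 uM dexamethasone, then fitted for half-maximal stimulation.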

Experiment [16] is described as follows: qHTS assay for small molecule agonists of retinoid X receptor alpha signaling (AID 588544). Particulars: HEK293T RXRa-UAS-bla, beta-lactamase reporter, 18 h; 530 nm emission.
In experiment [17] the target is Thyroid hormone receptor beta (Homo sapiens) (UniProt P10828). Description: qHTS assay for small molecule agonists of thyroid hormone receptor beta signaling (AID 588545; calls by dose curve;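 also: 0% = DMSO only and 100% = 10 nM T3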). A digest of the protocol:
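TR-UAS-bla-GripTite HEK 293 cells in medium with 2% charcoal/dextran FBS, 0.1 mM NEAA and 1 mM sodium pyruvate were treated with titrated compounds for 18 hrs at 37 C. Beta-lactamase reporter was read with CCF4 dye (ex 405, em 460/530 nm); EC50 from Hill fits.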

A short description of experiment [18]: qHTS assay for small molecule antagonists of retinoid X receptor alpha signaling (AID 588546; active = well fitted inhibition curve with a large enough effect in the signal ratio, with a control signal flat, not every such curve was filed as active; the % refers to the signal ratio;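 also: cells stimulated with 9-cis-retinoic acid as agonist; % is scaled to controls: 0 for no effect and ±100 for the full control effect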). The settings on record: HEK293T RXRa-UAS-bla, beta-lactamase ratio, antagonist mode; measured here: W530 green channel, cytotoxicity proxy. A digest of the protocol: (§1)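 Beta-lactamase reporter inhibition, read as CCF4 fluorescence ratio (ex 405, em 460/530 nm) after 2 h at RT. HEK293T UAS-bla cells, 2500/well, were stimulated with 9-cis-RA at 500 or 100 nM final alongside test compound for 18 h at 37 C.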

Experiment [19] addresses Retinoic acid receptor RXR-alpha (Homo sapiens) (UniProt P19793). The experiment is described as above. Particulars: HEK293T RXRa-UAS-bla, beta-lactamase ratio, antagonist mode. In a few lines:
as §1

Experiment [20] deals with Thyroid hormone receptor beta (Homo sapiens) (UniProt P10828). Description: qHTS assay for small molecule antagonists of thyroid hormone receptor beta signaling (AID 588547; active = well fitted inhibition curve with a large enough effect in the signal ratio, with a control signal flat, not every such curve was filed as active; the % refers to the signal ratio;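 also: cells stimulated with 0.4 nM T3 agonist during compound exposure; % is scaled to controls: 0 for no effect and ±100 for the full control effect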). The settings on record: TR-UAS-bla HEK293, beta-lactamase ratio, antagonist mode, 18 h. A digest of the protocol: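 TR-UAS-bla GripTite HEK293 cells in 2% charcoal/dextran FBS medium were preincubated 4 h at 37 C, given compound (0.59 nM to 92 uM) plus 0.4 nM T3 (final) for 18 h, then CCF4 for 2 h at RT; Hill fit gave IC50.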
Sequence of Thyroid hormone receptor beta (Homo sapiens) (P10828 whole entry, looked up): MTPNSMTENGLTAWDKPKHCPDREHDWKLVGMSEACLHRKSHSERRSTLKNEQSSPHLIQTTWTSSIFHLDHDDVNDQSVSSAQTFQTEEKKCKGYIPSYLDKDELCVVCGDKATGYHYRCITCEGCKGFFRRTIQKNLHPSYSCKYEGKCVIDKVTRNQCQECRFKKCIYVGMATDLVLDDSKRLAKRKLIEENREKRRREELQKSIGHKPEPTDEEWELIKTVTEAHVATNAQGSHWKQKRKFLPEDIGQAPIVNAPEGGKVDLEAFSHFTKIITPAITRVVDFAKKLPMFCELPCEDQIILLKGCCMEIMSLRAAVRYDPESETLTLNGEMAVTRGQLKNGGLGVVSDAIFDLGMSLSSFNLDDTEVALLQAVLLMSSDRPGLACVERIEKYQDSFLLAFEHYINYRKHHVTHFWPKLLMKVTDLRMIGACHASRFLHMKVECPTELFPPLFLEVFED

Sequence of Cytochrome P450 3A4 (Homo sapiens) (P08684 whole entry, looked up): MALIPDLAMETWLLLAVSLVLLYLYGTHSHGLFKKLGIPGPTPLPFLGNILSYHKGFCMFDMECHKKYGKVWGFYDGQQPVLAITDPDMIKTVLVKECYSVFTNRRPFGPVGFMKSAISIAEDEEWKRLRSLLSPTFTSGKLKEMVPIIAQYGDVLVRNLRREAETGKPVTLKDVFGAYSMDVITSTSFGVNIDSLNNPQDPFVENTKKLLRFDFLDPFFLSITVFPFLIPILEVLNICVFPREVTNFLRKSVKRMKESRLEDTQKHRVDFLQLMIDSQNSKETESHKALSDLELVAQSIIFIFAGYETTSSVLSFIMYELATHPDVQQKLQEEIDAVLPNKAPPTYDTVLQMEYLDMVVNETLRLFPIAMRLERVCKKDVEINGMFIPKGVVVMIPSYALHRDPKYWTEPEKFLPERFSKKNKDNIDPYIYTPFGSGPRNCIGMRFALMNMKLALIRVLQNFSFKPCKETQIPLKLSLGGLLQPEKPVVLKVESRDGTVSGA
Sequence of Muscarinic acetylcholine receptor M1 (Rattus norvegicus) (P08482 whole entry, looked up): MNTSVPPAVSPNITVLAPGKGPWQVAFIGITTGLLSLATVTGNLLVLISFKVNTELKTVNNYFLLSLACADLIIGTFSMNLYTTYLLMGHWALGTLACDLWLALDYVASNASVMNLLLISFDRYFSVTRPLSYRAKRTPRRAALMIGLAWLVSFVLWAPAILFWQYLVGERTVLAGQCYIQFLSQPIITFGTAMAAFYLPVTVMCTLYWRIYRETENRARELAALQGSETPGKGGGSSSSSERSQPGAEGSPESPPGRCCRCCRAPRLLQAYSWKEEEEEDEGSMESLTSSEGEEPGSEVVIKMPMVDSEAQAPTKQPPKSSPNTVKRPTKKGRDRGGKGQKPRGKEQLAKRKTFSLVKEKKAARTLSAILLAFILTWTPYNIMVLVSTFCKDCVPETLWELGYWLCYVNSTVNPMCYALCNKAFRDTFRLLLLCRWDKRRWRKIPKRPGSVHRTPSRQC
Sequence of Glucocorticoid receptor (Homo sapiens) (P04150 whole entry, looked up): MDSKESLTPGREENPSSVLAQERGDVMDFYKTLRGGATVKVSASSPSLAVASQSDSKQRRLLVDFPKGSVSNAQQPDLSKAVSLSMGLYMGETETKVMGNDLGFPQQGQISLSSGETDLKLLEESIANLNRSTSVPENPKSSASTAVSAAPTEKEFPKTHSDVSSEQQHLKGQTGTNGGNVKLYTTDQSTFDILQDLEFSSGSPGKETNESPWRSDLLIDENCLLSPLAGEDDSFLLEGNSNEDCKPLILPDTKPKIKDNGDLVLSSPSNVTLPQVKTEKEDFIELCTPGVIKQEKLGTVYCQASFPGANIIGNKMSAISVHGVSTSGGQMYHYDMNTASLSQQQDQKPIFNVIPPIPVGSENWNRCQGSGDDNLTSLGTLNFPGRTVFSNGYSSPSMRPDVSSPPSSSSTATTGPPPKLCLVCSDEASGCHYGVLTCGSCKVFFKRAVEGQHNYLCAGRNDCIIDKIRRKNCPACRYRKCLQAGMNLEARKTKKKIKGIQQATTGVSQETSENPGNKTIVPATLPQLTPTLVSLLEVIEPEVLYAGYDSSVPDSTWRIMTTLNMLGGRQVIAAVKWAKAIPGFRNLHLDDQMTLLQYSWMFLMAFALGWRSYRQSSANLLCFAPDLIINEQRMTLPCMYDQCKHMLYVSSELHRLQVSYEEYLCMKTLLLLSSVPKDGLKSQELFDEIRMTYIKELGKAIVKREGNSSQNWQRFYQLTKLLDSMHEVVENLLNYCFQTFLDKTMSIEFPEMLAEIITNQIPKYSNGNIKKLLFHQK
Sequence of Retinoic acid receptor RXR-alpha (Homo sapiens) (P19793 whole entry, looked up): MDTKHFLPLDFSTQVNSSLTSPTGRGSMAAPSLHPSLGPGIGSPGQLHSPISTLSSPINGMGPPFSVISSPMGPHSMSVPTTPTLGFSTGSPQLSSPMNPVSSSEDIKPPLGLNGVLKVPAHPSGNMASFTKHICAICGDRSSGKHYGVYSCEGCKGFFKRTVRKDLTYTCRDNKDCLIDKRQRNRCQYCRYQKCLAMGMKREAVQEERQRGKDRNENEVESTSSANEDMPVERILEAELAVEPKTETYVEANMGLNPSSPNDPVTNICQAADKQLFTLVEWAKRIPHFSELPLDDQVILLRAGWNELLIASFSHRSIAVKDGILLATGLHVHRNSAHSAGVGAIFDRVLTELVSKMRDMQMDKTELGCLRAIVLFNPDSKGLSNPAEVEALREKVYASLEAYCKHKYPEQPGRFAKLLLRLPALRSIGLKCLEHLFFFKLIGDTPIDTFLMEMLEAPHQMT
Sequence of Cytochrome P450 2C9 (Homo sapiens) (P11712 whole entry, looked up): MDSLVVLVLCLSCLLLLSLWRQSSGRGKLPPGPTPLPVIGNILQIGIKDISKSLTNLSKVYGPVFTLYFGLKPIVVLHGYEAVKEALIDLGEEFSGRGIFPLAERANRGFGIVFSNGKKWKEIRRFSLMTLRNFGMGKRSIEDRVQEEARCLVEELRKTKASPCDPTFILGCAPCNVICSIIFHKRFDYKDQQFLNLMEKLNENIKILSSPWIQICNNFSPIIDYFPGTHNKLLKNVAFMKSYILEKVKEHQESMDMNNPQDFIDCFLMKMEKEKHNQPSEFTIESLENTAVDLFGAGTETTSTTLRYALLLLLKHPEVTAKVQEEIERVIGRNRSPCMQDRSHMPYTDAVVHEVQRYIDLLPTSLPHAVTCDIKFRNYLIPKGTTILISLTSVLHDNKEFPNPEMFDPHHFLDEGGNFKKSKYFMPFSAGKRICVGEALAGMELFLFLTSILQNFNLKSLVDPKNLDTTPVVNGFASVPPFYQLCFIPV
Sequence of Cytochrome P450 2D6 (Homo sapiens) (P10635 whole entry, looked up): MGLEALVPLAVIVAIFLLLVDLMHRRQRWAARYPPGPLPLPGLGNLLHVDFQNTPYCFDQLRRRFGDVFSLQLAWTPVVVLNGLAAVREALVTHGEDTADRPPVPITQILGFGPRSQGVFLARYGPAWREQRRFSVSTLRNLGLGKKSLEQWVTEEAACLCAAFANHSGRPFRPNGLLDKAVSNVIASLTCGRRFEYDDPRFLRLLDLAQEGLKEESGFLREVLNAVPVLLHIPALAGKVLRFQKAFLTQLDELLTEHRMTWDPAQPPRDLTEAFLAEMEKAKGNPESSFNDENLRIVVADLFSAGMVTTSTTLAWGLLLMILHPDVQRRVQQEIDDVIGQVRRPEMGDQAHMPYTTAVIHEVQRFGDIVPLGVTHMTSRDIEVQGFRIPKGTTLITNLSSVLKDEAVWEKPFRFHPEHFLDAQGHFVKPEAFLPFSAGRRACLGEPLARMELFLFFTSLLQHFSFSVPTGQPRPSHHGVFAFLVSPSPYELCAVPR

As for `O=C(O)[C@H]1CCN1`, the Potency result in experiment [1], in [2], in [3] and in [4] was “inactive” throughout.
Turning to `CCN(CC)c1ncnc2c1ncn2[C@@H]1O[C@@H](COP(=O)(O)OP(=O)(O)C(Br)(Br)P(=O)(O)O)[C@H](O)[C@@H]1O`, the Potency result in experiment [4] was “inactive”.
Regarding `C[C@]12CC[C@H](O)C[C@@H]1CC[C@H]1[C@H]2CC[C@]2(C)[C@H](C(=O)CO)CC[C@@H]12`, the Potency result in [3] and in experiment [4] was “inactive” in each case.
As to `CC(=O)OCC1=C(C(=O)[O-])N2C(=O)[C@@H](NC(=O)CCC[C@@H](N)C(=O)[O-])[C@@H]2SC1.[Zn+2]`, the Potency entry in experiment [3] and in [4] was “inactive” each time.
As to `COc1cc(C[C@H](C)N)c(OC)cc1I`, in [5], the activation was 2.02% (inactive) and -7.45% (inactive). Moreover, the Potency in experiment [4] was 0.891 µM (active).
On to `COc1ccc2c(c1O)-c1cccc3c1[C@H](C2)N(C)CC3`, for which the Potency result in experiment [3] was “inactive”.
Regarding `COC(=O)[C@H](N)CCCN=C(N)N[N+](=O)[O-]`, the Potency entry in [3] is “inactive”.
Consider `C=CCN1CC[C@]23c4c5ccc(O)c4O[C@@H]2/C(=N/NC(=O)c2ccccc2)CC[C@@]3(O)[C@H]1C5`, for which the Potency result in [4] is “inactive”.
As to `COc1ccc2c(c1)[C@]13CCCC[C@@H]1[C@H](C2)NCC3`, in experiment [6], the Potency is 6.31 µM (active).
`N[C@H](CCl)C(=O)O`: the Potency entry in [4] is “inactive”.
As for `ClC(Cl)c1ccccc1`, the Potency in experiment [7], in experiment [8] and in [9] was > 92 µM (inactive) throughout. Besides, the Potency entry in [10], in experiment [11], in [12], in [14], in experiment [2] and in experiment [17] was “inactive” throughout. For the same compound, the outcome in [13] was inactive. Further, in [15], the activation was -0.105% (inactive). In addition, the max response in experiment [16] was 1.37%; in [18], 4.33%; in [19] it was 0.971% (inactive). In addition, in experiment [20], the activity change % (negative = inhibition) is -1.09% (inactive).
For the compound `C=CCOCC1CO1` (stereo unspecified), the Potency in experiment [7], in experiment [8] and in experiment [9] was > 92 µM (inactive) in each case. Also, the Potency result in [10], in [11], in experiment [12], in experiment [14], in [2] and in experiment [17] was “inactive” throughout. Also, the result in experiment [13] was inactive. The activation in experiment [15] is 4.14% (inactive). Besides, the values for the max response in [16], in experiment [18] and in experiment [19] were 1.34%, 2.33% and 9.76% (inactive), respectively. Besides, in [20], the activity change % (negative = inhibition) was 1.27% (inactive).
